# According to ChEMBL document CHEMBL1961873, “Compounds: GSK PKIS; Assays: Nanosyn kinase panel” (2012):
# Target: Maternal embryonic leucine zipper kinase (Homo sapiens) (UniProt Q14680)
# Conditions: at 0.1 µM
# Sequence of Maternal embryonic leucine zipper kinase (Homo sapiens) (Q14680 whole entry, looked up): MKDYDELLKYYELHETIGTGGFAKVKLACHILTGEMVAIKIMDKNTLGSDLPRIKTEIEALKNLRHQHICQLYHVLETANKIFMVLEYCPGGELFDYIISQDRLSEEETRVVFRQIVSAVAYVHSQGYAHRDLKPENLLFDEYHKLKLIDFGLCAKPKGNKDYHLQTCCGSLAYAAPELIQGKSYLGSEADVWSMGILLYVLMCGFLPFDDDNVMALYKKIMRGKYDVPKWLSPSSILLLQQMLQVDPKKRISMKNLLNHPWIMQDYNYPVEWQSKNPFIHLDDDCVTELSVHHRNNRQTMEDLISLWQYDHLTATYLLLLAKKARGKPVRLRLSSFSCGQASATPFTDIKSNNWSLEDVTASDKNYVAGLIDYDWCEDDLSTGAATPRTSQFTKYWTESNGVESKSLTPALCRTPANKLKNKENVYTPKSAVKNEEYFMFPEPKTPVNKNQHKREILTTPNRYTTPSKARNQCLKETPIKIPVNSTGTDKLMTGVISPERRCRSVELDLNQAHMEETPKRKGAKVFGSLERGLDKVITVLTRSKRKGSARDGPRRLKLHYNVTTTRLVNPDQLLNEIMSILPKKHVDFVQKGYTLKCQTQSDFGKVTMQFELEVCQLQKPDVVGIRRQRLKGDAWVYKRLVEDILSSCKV
row,SMILES,inhibition
1,COc1cc2c(cc1Nc1nc(Nc3ccsc3C(N)=O)c3cc[nH]c3n1)N(C(=O)CN(C)C)CCC2,1.24%
2,NS(=O)(=O)c1ccc(N/C=C2\C(=O)Nc3ccc4ncsc4c32)cc1,38.6%
3,Fc1ccc(-c2ncn(C3CCNCC3)c2-c2ccnc(Oc3ccccc3)n2)cc1,3.76%
4,Nc1nonc1-c1nc2cnccc2n1C1CCCCC1,10.3%
5,NC(=O)c1sc(-n2cnc3cc(C(F)(F)F)ccc32)cc1OCc1ccccc1Br,4.69%
6,CCn1c(-c2nonc2N)nc2c(C#CC(C)(C)O)ncc(OCC3CCNCC3)c21,6.83%
7,COc1cccc(COc2cc(-n3cnc4ccccc43)sc2C(N)=O)c1,-2.92%
8,CCn1c(-c2nonc2N)nc2c(C#CC(C)(C)O)ncc(OC[C@@H]3CCCN3)c21,1.75%
9,CCn1c(-c2nonc2N)nc2c(C#CC(C)(C)O)nc(O[C@@H](CN)c3ccccc3)cc21,42.2%
10,NS(=O)(=O)c1ccc(-c2ccc3c(NC(=O)C4CC4)n[nH]c3c2)cc1,0.83%
11,CCn1c(-c2nonc2N)nc2c(C#CCN)ncc(OCCCN)c21,-1.84%
12,Cc1cc(-c2ccco2)cc(C)c1/C=C/c1cncc(-c2nn[nH]n2)c1,1.3%
13,COc1cccc(-n2ncc3c(N/N=C/c4ccncc4)ncnc32)c1,2.47%
14,COc1cc(C=NNc2ncnc3c2cnn3Cc2ccccc2)ccc1O,13.2%

# Target: Maternal embryonic leucine zipper kinase (Homo sapiens) (UniProt Q14680)
# Conditions: at 1 µM
row,SMILES,inhibition
1,COc1cc2c(cc1Nc1nc(Nc3ccsc3C(N)=O)c3cc[nH]c3n1)N(C(=O)CN(C)C)CCC2,11.3%
2,NS(=O)(=O)c1ccc(N/C=C2\C(=O)Nc3ccc4ncsc4c32)cc1,89.5%
3,Fc1ccc(-c2ncn(C3CCNCC3)c2-c2ccnc(Oc3ccccc3)n2)cc1,4.43%
4,Nc1nonc1-c1nc2cnccc2n1C1CCCCC1,74.6%
5,NC(=O)c1sc(-n2cnc3cc(C(F)(F)F)ccc32)cc1OCc1ccccc1Br,0.55%
6,CCn1c(-c2nonc2N)nc2c(C#CC(C)(C)O)ncc(OCC3CCNCC3)c21,31.6%
7,COc1cccc(COc2cc(-n3cnc4ccccc43)sc2C(N)=O)c1,-8.42%
8,CCn1c(-c2nonc2N)nc2c(C#CC(C)(C)O)ncc(OC[C@@H]3CCCN3)c21,18.4%
9,CCn1c(-c2nonc2N)nc2c(C#CC(C)(C)O)nc(O[C@@H](CN)c3ccccc3)cc21,90.4%
10,NS(=O)(=O)c1ccc(-c2ccc3c(NC(=O)C4CC4)n[nH]c3c2)cc1,1.42%
11,CCn1c(-c2nonc2N)nc2c(C#CCN)ncc(OCCCN)c21,16%
12,Cc1cc(-c2ccco2)cc(C)c1/C=C/c1cncc(-c2nn[nH]n2)c1,0.19%
13,COc1cccc(-n2ncc3c(N/N=C/c4ccncc4)ncnc32)c1,6.51%
14,COc1cc(C=NNc2ncnc3c2cnn3Cc2ccccc2)ccc1O,47.1%

# Target: MAP kinase-interacting serine/threonine-protein kinase 1 (Homo sapiens) (UniProt Q9BUB5)
# Conditions: at 0.1 µM
# Sequence of MAP kinase-interacting serine/threonine-protein kinase 1 (Homo sapiens) (Q9BUB5 whole entry, looked up): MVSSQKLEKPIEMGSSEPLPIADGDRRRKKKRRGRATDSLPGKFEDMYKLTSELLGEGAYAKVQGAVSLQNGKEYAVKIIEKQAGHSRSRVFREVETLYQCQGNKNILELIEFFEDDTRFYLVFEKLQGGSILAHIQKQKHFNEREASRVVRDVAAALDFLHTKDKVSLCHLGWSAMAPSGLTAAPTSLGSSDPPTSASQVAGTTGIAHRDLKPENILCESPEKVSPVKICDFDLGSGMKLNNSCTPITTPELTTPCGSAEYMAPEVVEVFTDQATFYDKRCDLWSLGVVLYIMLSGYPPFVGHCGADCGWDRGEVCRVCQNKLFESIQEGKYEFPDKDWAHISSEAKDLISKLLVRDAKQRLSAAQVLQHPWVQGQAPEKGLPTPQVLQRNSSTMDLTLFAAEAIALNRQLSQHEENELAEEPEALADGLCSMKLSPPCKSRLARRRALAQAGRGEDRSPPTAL
row,SMILES,inhibition
1,COc1cc2c(cc1Nc1nc(Nc3ccsc3C(N)=O)c3cc[nH]c3n1)N(C(=O)CN(C)C)CCC2,0.63%
2,NS(=O)(=O)c1ccc(N/C=C2\C(=O)Nc3ccc4ncsc4c32)cc1,4.69%
3,Fc1ccc(-c2ncn(C3CCNCC3)c2-c2ccnc(Oc3ccccc3)n2)cc1,1.38%
4,Nc1nonc1-c1nc2cnccc2n1C1CCCCC1,-0.38%
5,NC(=O)c1sc(-n2cnc3cc(C(F)(F)F)ccc32)cc1OCc1ccccc1Br,1.99%
6,CCn1c(-c2nonc2N)nc2c(C#CC(C)(C)O)ncc(OCC3CCNCC3)c21,1.39%
7,COc1cccc(COc2cc(-n3cnc4ccccc43)sc2C(N)=O)c1,1.73%
8,CCn1c(-c2nonc2N)nc2c(C#CC(C)(C)O)ncc(OC[C@@H]3CCCN3)c21,1.39%
9,CCn1c(-c2nonc2N)nc2c(C#CC(C)(C)O)nc(O[C@@H](CN)c3ccccc3)cc21,0.51%
10,NS(=O)(=O)c1ccc(-c2ccc3c(NC(=O)C4CC4)n[nH]c3c2)cc1,4.28%
11,CCn1c(-c2nonc2N)nc2c(C#CCN)ncc(OCCCN)c21,-0.19%
12,Cc1cc(-c2ccco2)cc(C)c1/C=C/c1cncc(-c2nn[nH]n2)c1,3.16%
13,COc1cccc(-n2ncc3c(N/N=C/c4ccncc4)ncnc32)c1,23.2%
14,COc1cc(C=NNc2ncnc3c2cnn3Cc2ccccc2)ccc1O,-2.04%

# Target: MAP kinase-interacting serine/threonine-protein kinase 1 (Homo sapiens) (UniProt Q9BUB5)
# Conditions: at 1 µM
row,SMILES,inhibition
1,COc1cc2c(cc1Nc1nc(Nc3ccsc3C(N)=O)c3cc[nH]c3n1)N(C(=O)CN(C)C)CCC2,0.17%
2,NS(=O)(=O)c1ccc(N/C=C2\C(=O)Nc3ccc4ncsc4c32)cc1,24%
3,Fc1ccc(-c2ncn(C3CCNCC3)c2-c2ccnc(Oc3ccccc3)n2)cc1,2.07%
4,Nc1nonc1-c1nc2cnccc2n1C1CCCCC1,4.63%
5,NC(=O)c1sc(-n2cnc3cc(C(F)(F)F)ccc32)cc1OCc1ccccc1Br,2.87%
6,CCn1c(-c2nonc2N)nc2c(C#CC(C)(C)O)ncc(OCC3CCNCC3)c21,9.05%
7,COc1cccc(COc2cc(-n3cnc4ccccc43)sc2C(N)=O)c1,12%
8,CCn1c(-c2nonc2N)nc2c(C#CC(C)(C)O)ncc(OC[C@@H]3CCCN3)c21,1.82%
9,CCn1c(-c2nonc2N)nc2c(C#CC(C)(C)O)nc(O[C@@H](CN)c3ccccc3)cc21,6.37%
10,NS(=O)(=O)c1ccc(-c2ccc3c(NC(=O)C4CC4)n[nH]c3c2)cc1,17.9%
11,CCn1c(-c2nonc2N)nc2c(C#CCN)ncc(OCCCN)c21,7.05%
12,Cc1cc(-c2ccco2)cc(C)c1/C=C/c1cncc(-c2nn[nH]n2)c1,29.9%
13,COc1cccc(-n2ncc3c(N/N=C/c4ccncc4)ncnc32)c1,70.4%
14,COc1cc(C=NNc2ncnc3c2cnn3Cc2ccccc2)ccc1O,0.25%
